From PubChem BioAssay (EPA / NIEHS)
The source made the active and inactive calls. How the source made its calls: active means hit-call score of the fitted dose curve at least 0.9, where 1 is the maximum; inactive means score below 0.9.

Experiments:
Settings in all cases: mRNA level, 48 h; actives raise or lower the signal
[1] = read-out: Cytochrome P450 (CYP24A1), CYP24A1 (gene 1591); experiment: LTEA_HepaRG_CYP24A1: Life Technologies and Expression Analysis (LTEA) Assay for Cytochrome P450 (CYP24A1) using HepaRG (AID 2283478)
Procedure, shortened: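 HepaRG cells plated 48 h, then exposed in duplicate in serum-free induction medium for 48 h to 8-point half-log series from 100 uM in 0.5% DMSO. CYP24A1 mRNA by Fluidigm qRT-PCR, normalized to ACTB, GAPDH, POLR2A; bidirectional fit versus DMSO.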

[2] = read-out: Cytochrome P450 (CYP1A2), CYP1A2 (gene 1544); experiment: LTEA_HepaRG_CYP1A2: Life Technologies and Expression Analysis (LTEA) Assay for Cytochrome P450 (CYP1A2) using HepaRG (AID 2283479)
Procedure, shortened: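 Differentiated human HepaRG cells in serum-free induction medium exposed 48 hours in duplicate to 8 half-log concentrations from 100 uM, 0.5% DMSO. CYP1A2 mRNA quantified by qRT-PCR, normalized to ACTB, GAPDH and POLR2A; bidirectional fitting versus DMSO.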

[3] = read-out: cysteine-aspartic acid protease (CASP8), CASP8 (gene 841); experiment: LTEA_HepaRG_CASP8: Life Technologies and Expression Analysis (LTEA) Assay for cysteine-aspartic acid protease (CASP8) using HepaRG (AID 2283480)
Procedure, shortened: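 qRT-PCR readout of CASP8 mRNA, normalized to three housekeeping genes, after 48 h chemical exposure of HepaRG cells; 8-point half-log series, top 100 uM, 0.5% DMSO vehicle. Bidirectional curve fitting against DMSO baseline.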

[4] = read-out: Cytochrome P450 (CYP2B6), CYP2B6 (gene 1555); experiment: LTEA_HepaRG_CYP2B6: Life Technologies and Expression Analysis (LTEA) Assay for Cytochrome P450 (CYP2B6) using HepaRG (AID 2283481)
Procedure, shortened: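 Differentiated human HepaRG cells in serum-free induction medium, dosed in duplicate for 48 h over 8 half-log concentrations topping at 100 uM (0.5% DMSO). CYP2B6 mRNA measured by TaqMan qRT-PCR, normalized to ACTB, GAPDH, POLR2A; bidirectional fit versus DMSO.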

[5] = read-out: Cytochrome P450 2C19 (Homo sapiens) (UniProt P33261); experiment: LTEA_HepaRG_CYP2C19: Life Technologies and Expression Analysis (LTEA) Assay for CYP2C19 using HepaRG (AID 2283482)
Procedure, shortened: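 Differentiated HepaRG cells in serum-free induction medium exposed 48 h in duplicate, 8 concentrations from 100 uM by half-log steps in 0.5% DMSO. CYP2C19 mRNA measured by TaqMan qRT-PCR, normalized to ACTB, GAPDH, POLR2A. Bidirectional fit versus DMSO.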

[6] = read-out: CYP2C8 (gene 1558); experiment: LTEA_HepaRG_CYP2C8: Life Technologies and Expression Analysis (LTEA) Assay for CYP2C8 using HepaRG (AID 2283483)
Procedure, shortened: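 HepaRG (human liver line), 48 h chemical exposure, 8-pt half-log series from 100 uM, 0.5% DMSO vehicle. Readout: CYP2C8 transcript by qRT-PCR, housekeeping-normalized. Bidirectional fit vs DMSO baseline.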

[7] = read-out: CYP2E1 (gene 1571); experiment: LTEA_HepaRG_CYP2E1: Life Technologies and Expression Analysis (LTEA) Assay for CYP2E1 using HepaRG (AID 2283485)
Procedure, shortened: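 CYP2E1 transcript was measured by TaqMan qRT-PCR in human HepaRG cultures after 48 h chemical exposure (top 100 uM, half-log steps, 0.5% DMSO vehicle). Housekeeping-gene normalization; gain or loss fitted relative to DMSO baseline.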

[8] = read-out: CYP4A11 (gene 1579); experiment: LTEA_HepaRG_CYP4A11: Life Technologies and Expression Analysis (LTEA) Assay for CYP4A11 using HepaRG (AID 2283486)
Procedure, shortened: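 Differentiated HepaRG cells, 48 h after plating, exposed in duplicate for 48 h to 8 half-log concentrations up to 100 uM in 0.5% DMSO in serum-free induction medium. CYP4A11 mRNA measured by TaqMan qRT-PCR, normalized to ACTB, GAPDH and POLR2A.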

[9] = read-out: CYP2C9 (gene 1559); experiment: LTEA_HepaRG_CYP2C9: Life Technologies and Expression Analysis (LTEA) Assay for CYP2C9 using HepaRG (AID 2283484)
Procedure, shortened: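 HepaRG, 48 h dosing, 8-pt half-log series, top 100 uM, 0.5% DMSO vehicle. Read-out: CYP2C9 transcript by TaqMan qRT-PCR, housekeeping-normalized (ACTB/GAPDH/POLR2A). Gain or loss fitted vs DMSO baseline.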

[10] = read-out: Cytochrome P450 3A4 (Homo sapiens) (UniProt P08684); experiment: LTEA_HepaRG_CYP3A4: Life Technologies and Expression Analysis (LTEA) Assay for CYP3A4 using HepaRG (AID 2283487)
Procedure, shortened: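 HepaRG, 48 h exposure, 8-pt CRC from 100 uM (half-log), 0.5% DMSO, duplicates; serum-free induction medium. Readout: CYP3A4 mRNA, qRT-PCR, ACTB/GAPDH/POLR2A normalization. Bidirectional fit vs DMSO.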

Measured: AC50

Sequence of Cytochrome P450 2C19 (Homo sapiens) (P33261 whole entry, looked up): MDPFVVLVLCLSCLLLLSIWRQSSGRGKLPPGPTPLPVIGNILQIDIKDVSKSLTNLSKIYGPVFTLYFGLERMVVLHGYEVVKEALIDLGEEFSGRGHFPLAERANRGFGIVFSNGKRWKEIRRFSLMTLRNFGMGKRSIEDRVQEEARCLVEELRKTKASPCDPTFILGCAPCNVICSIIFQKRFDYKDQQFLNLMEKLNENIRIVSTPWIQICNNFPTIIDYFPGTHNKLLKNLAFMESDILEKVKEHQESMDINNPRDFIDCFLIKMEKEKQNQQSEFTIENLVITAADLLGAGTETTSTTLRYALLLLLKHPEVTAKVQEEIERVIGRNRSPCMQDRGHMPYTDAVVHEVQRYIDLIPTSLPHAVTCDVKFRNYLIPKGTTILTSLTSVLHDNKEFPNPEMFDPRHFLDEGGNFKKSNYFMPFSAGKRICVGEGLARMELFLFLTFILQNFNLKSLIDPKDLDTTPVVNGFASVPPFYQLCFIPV
Sequence of Cytochrome P450 3A4 (Homo sapiens) (P08684 whole entry, looked up): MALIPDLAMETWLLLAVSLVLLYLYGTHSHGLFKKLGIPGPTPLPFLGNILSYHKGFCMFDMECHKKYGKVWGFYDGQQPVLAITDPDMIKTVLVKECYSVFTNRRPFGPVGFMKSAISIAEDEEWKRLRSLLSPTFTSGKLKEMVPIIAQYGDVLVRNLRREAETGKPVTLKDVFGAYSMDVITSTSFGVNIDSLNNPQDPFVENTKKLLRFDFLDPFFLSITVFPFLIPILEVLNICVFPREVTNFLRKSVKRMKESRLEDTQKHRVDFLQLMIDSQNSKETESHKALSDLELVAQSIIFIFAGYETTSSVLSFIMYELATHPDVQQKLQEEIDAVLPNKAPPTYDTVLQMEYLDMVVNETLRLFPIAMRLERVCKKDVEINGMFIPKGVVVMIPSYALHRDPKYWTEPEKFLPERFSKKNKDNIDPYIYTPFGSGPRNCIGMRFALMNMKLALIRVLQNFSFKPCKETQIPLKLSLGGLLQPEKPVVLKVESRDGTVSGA

ClC1=C(Cl)C(Cl)(Cl)C(Cl)=C1Cl
not listed: [9] | [10]
inactive: all other assays above

Nc1cccc2c(N)cccc12
active: [2] 20.1 µM | [4] 2.68 µM | [7] 50 µM | [8] 50 µM
not listed: [10]
inactive: all other assays above

OCCC(F)(F)C(F)(F)C(F)(F)C(F)(F)C(F)(F)C(F)(F)C(F)(F)C(F)(F)F
not listed: [10]
inactive: all other assays above

CC(C)CCCCCCOC(=O)CCCCC(=O)OCCCCCCC(C)C
active: [2] 50 µM | [4] 31.8 µM
not listed: [9] | [10]
inactive: all other assays above

CCCCOCCO
not listed: [10]
inactive: all other assays above

CCCCC(CC)COC(=O)CCCCC(=O)OCc1ccccc1 (stereo not drawn)
not listed: [10]
inactive: all other assays above

CC#C[C@]1(O)CC[C@H]2[C@@H]3CCC4=CC(=O)CCC4=C3[C@@H](c3ccc(N(C)C)cc3)C[C@@]21C
active: [2] 26.4 µM | [3] 27.6 µM | [4] 34 µM | [5] 33 µM | [6] 28 µM | [9] 50 µM | [7] 19.6 µM | [8] 23.9 µM
inactive: [1]

CCCCCCCCOC(=O)CCCCCCCCC(=O)OCCCCCCCC
active: [2] 29.9 µM
inactive: all other assays above

COc1ccc([N+](=O)[O-])cc1N
active: [2] 50 µM | [4] 20.7 µM
not listed: [9] | [10]
inactive: all other assays above

NC(=O)N1C(=O)C(C(=O)c2cc(Cl)cs2)c2cc(F)c(Cl)cc21 (stereo not drawn)
inactive: [1]
active: [2] 4.16 µM | [3] 19.2 µM | [4] 16.3 µM | [5] 22.4 µM | [6] 50 µM | [7] 13.2 µM

CC(=O)NC1(c2cccc(F)c2)CCN(CC[C@@]2(c3ccc(Cl)c(Cl)c3)CN(c3ccccc3)C(=O)CO2)CC1
active: [7] 11 µM | [8] 13.1 µM
not listed: [10]
inactive: all other assays above

CC(C)(C)c1cccc(C(C)(C)C)c1O
not listed: [8] | [9] | [10]
inactive: all other assays above

CCCCCCCCCCCCCCCS(=O)(=O)Oc1ccccc1
inactive: [1] | [3] | [9] | [8]
active: [2] 5.56 µM | [4] 3.1 µM | [5] 8.59 µM | [6] 7.61 µM | [7] 14.1 µM

OC1CCCCC1
not listed: [10]
inactive: all other assays above

NC(=O)N(O)[C@@H]1C=C[C@H](Oc2cccc(Oc3ccc(F)cc3)c2)C1
active: [2] 21.2 µM | [4] 34.4 µM | [5] 76.7 µM | [6] 27.3 µM | [7] 32.1 µM | [8] 30.8 µM
inactive: [1] | [3]
